Inconclusive results are not listed. Activity calls are given as the source filed them.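 How the source made its calls, unless noted: active means normalized viability below 100% at a tested concentration; inactive means the rest.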
Legend:
[1] = viability loss in pontine glioma line – cell-based, SU-DIPG-XIII, MIPE4.0, CellTiter-Glo, qHTS, dose response (AID 1347061; cut-off not given, nearly all actives have AC50 up to about 37 µM;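 further: cells exposed to compound for 48 hours before readout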); details: CellTiter-Glo ATP luminescence
[2] = viability loss in pontine glioma line – cell-based, SU-DIPG-XIII, MIPE5.0, CellTiter-Glo, qHTS, dose response (AID 1347064; cut-off not given, nearly all actives have AC50 up to about 23 µM); details: CellTiter-Glo ATP luminescence
[3] = viability loss in pontine glioma line – cell-based, SU-DIPG-XXV, MIPE5.0, CellTiter-Glo, qHTS, dose response (AID 1347065; cut-off not given, nearly all actives have AC50 up to about 26 µM;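 further: cells exposed to compound for 48 hours before ATP readout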); details: CellTiter-Glo ATP luminescence
[4] = growth inhibition of DIPG cells – cell-based, MIPE5.0 library, qHTS (AID 1347068; cut-off not given, nearly all actives have IC50 up to about 30 µM); details: SU-DIPG-XXV viability
[5] = viability loss with induced miR-34 in A549 – imaging, A549 dox-inducible miR-34, nuclei and caspase counts, primary screen (AID 1347080;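 active means compounds whose cell count with miR-34 switched on is under 0.7 times the count with it off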); details: A549 miR-34 inducible, Hoechst nuclei count, 48 h
[6] = compounds altering HSF1 focus formation in cells – imaging, Selleck Cancer Library (AID 1347162; in the data active means plate-normalised HSF1 focus index below about 0.46); details: human cells, HSF1 nuclear foci imaging, at 10 µM; SSMD: measured here: HSF1 foci SSMD mean; cell count: measured here: cell number; plate-normalised HSF1 focus index: stronger effect = lower value
[7] = MELAS cybrid and Rieske KO viability enhancers – cell-based, MELAS cybrids, Rieske KO mouse fibroblasts, CellTiter-Glo, primary screen (AID 1508586;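 active means mean z-score across replicates of 1.96 or higher in either the MELAS or the Rieske mutant cell line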;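 further: z relative to plate mean and SD of compound and empty wells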); details: low glucose
[8] = drug combination growth inhibition, ovarian cancer – cell-based, oncology-focused library, rucaparib conditional, profiling panel (AID 1508598); details: patient-derived ovarian cancer cells, CellTiter-Glo viability, 144 h, stronger effect = lower value
[9] = growth inhibition of DIPG cells – cell-based, MIPE4.0 library, CellTiter-Glo luminescence, qHTS (AID 1347066; cut-off not given, nearly all actives have AC50 up to about 30 µM;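 further: cells exposed to compound for 48 hours before readout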); details: SU-DIPG-VI viability, CellTiter-Glo ATP luminescence
[10] = JHH-DIPG-1 glioma cell viability, MIPE5.0 library, CellTiter-Glo luminescence, qHTS (AID 1347067; cut-off not given, nearly all actives have AC50 up to about 26 µM;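 further: cells exposed to compound for 48 hours before readout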); details: JHH-DIPG-1 glioma viability, CellTiter-Glo ATP luminescence
[11] = at 0.000305 µM, OCI-C5x cells, with rucaparib 10 µM, 100% = cells with rucaparib alone
[12] = at 0.000305 µM, OCI-C5x cells, without rucaparib
[13] = at 0.000305 µM, OCI-P5x cells, with rucaparib 20 µM, 100% = cells with rucaparib alone
[14] = at 0.000305 µM, OCI-P5x cells, without rucaparib
[15] = at 0.00122 µM, OCI-C5x cells, with rucaparib 10 µM, 100% = cells with rucaparib alone
[16] = at 0.00122 µM, OCI-C5x cells, without rucaparib
[17] = at 0.00122 µM, OCI-P5x cells, with rucaparib 20 µM, 100% = cells with rucaparib alone
[18] = at 0.00122 µM, OCI-P5x cells, without rucaparib
[19] = at 0.00488 µM, OCI-C5x cells, with rucaparib 10 µM, 100% = cells with rucaparib alone
[20] = at 0.00488 µM, OCI-C5x cells, without rucaparib
[21] = at 0.00488 µM, OCI-P5x cells, with rucaparib 20 µM, 100% = cells with rucaparib alone
[22] = at 0.00488 µM, OCI-P5x cells, without rucaparib
[23] = at 0.0195 µM, OCI-C5x cells, with rucaparib 10 µM, 100% = cells with rucaparib alone
[24] = at 0.0195 µM, OCI-C5x cells, without rucaparib
[25] = at 0.0195 µM, OCI-P5x cells, with rucaparib 20 µM, 100% = cells with rucaparib alone
[26] = at 0.0195 µM, OCI-P5x cells, without rucaparib
[27] = at 0.0781 µM, OCI-C5x cells, with rucaparib 10 µM, 100% = cells with rucaparib alone
[28] = at 0.0781 µM, OCI-C5x cells, without rucaparib
[29] = at 0.0781 µM, OCI-P5x cells, with rucaparib 20 µM, 100% = cells with rucaparib alone
[30] = at 0.0781 µM, OCI-P5x cells, without rucaparib
[31] = at 0.313 µM, OCI-C5x cells, with rucaparib 10 µM, 100% = cells with rucaparib alone
[32] = at 0.313 µM, OCI-C5x cells, without rucaparib
[33] = at 0.313 µM, OCI-P5x cells, with rucaparib 20 µM, 100% = cells with rucaparib alone
[34] = at 0.313 µM, OCI-P5x cells, without rucaparib
[35] = at 1.25 µM, OCI-C5x cells, with rucaparib 10 µM, 100% = cells with rucaparib alone
[36] = at 1.25 µM, OCI-C5x cells, without rucaparib
[37] = at 1.25 µM, OCI-P5x cells, with rucaparib 20 µM, 100% = cells with rucaparib alone
[38] = at 1.25 µM, OCI-P5x cells, without rucaparib
[39] = at 5 µM, OCI-C5x cells, with rucaparib 10 µM, 100% = cells with rucaparib alone
[40] = at 5 µM, OCI-C5x cells, without rucaparib
[41] = at 5 µM, OCI-P5x cells, with rucaparib 20 µM, 100% = cells with rucaparib alone
[42] = at 5 µM, OCI-P5x cells, without rucaparib

COc1ccc(COc2cc3oc(=O)c4cc(C(C)O)ccc4c3cc2OC)cc1 (stereo not given)
0.921: z-score ([7]; Rieske KO mouse fibroblast survival, CellTiter-Glo 72 h)
-0.619: SSMD [6]
7360: cell count ([5]; measured here: total cells with miR-34 induction, stronger effect = lower value)
7980: cell count ([5]; measured here: total cells without miR-34 induction)
1.45: fold change ([5]; measured here: relative caspase fold change +Dox/-Dox)
7240: cell count [6]
inactive: outcome [1] | outcome [2] | outcome [3] | outcome [4] | fold change ([5]; stronger effect = lower value, cell number ratio, induced over uninduced) 0.923 | plate-normalised HSF1 focus index [6] 0.961 | z-score ([7]; MELAS cybrid survival, CellTiter-Glo 48 h, stronger effect = higher value) -0.463 | viability [8, 11] 108% | viability [8, 12] 122% | viability [8, 13] 103% | viability [8, 15] 119% | viability [8, 16] 114% | viability [8, 17] 108% | viability [8, 19] 121% | viability [8, 20] 104% | viability [8, 22] 101% | viability [8, 23] 118% | viability [8, 24] 118% | viability [8, 27] 122% | viability [8, 28] 114% | viability [8, 29] 103% | viability [8, 31] 113% | viability [8, 32] 100% | viability [8, 33] 102% | viability [8, 35] 126% | viability [8, 36] 107% | viability [8, 37] 103% | viability [8, 39] 132% | viability [8, 40] 130%
active: viability [8, 14] 97.5% | viability [8, 18] 98% | viability [8, 21] 98.6% | viability [8, 25] 99.9% | viability [8, 26] 98.3% | viability [8, 30] 96% | viability [8, 34] 92.5% | viability [8, 38] 94.4% | viability [8, 41] 92.1% | viability [8, 42] 90.6%

C[C@H](NC(=O)Cc1cc(F)cc(F)c1)C(=O)N[C@@H]1C(=O)N(C)c2ccccc2-c2ccccc21
-0.743: SSMD [6]
active: AC50 [1] 18.7 µM | viability [8, 13] 94.9% | viability [8, 14] 97.1% | viability [8, 17] 93.1% | viability [8, 21] 90.9% | viability [8, 26] 97.6% | viability [8, 29] 96.3% | viability [8, 33] 90.1% | viability [8, 34] 99.7% | viability [8, 37] 97.9% | viability [8, 38] 99% | viability [8, 41] 87.4% | viability [8, 42] 90.3%
inactive: outcome [3] | outcome [9] | outcome [10] | outcome [4] | plate-normalised HSF1 focus index [6] 0.981 | viability [8, 11] 117% | viability [8, 12] 120% | viability [8, 15] 121% | viability [8, 16] 124% | viability [8, 18] 102% | viability [8, 19] 118% | viability [8, 20] 127% | viability [8, 22] 102% | viability [8, 23] 122% | viability [8, 24] 129% | viability [8, 25] 101% | viability [8, 27] 122% | viability [8, 28] 132% | viability [8, 30] 104% | viability [8, 31] 131% | viability [8, 32] 145% | viability [8, 35] 142% | viability [8, 36] 144% | viability [8, 39] 146% | viability [8, 40] 141%
5760: cell count [6]

— PubChem BioAssay
